Reference: the supplement of paper PMC6522484
± gives the standard deviation of the averaged measurements.

Experiments:
DLD1 [1] = assay: cell viability (CellTiter-Glo) relative to plate median (fraction of plate median); higher = more viable cells; settings: 5 µM; treatment time 24 h; reporter: 7TFP
Summary of the method: (§1)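 Colorectal cancer cell lines stably carrying lentiviral TCF/Wnt firefly luciferase reporters (7TFP or TCF4/Wnt) were plated in 384-well plates and, 24 h later, given library compounds at a final 5 µM for 24 h. Firefly luciferase or CellTiterGlo luminescence was read on parallel plates with a Tecan F500 reader. Each well's signal was normalised to the plate median in webcellHTS2 (additive, without log transformation). Values are the mean of two independent replicates.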

HCT116 = assay: as above; settings: 5 µM; treatment time 24 h; reporter: TCF4/Wnt
Summary of the method: as §1

SW480 [2] = assay: as above; settings: 5 µM; treatment time 24 h; reporter: 7TFP
Summary of the method: as §1

DLD1 [3] = assay: TCF/Wnt firefly luciferase reporter signal relative to plate median (fraction of plate median); higher = higher Wnt reporter signal; settings: 5 µM; treatment time 24 h; reporter: 7TFP
Summary of the method: as §1

SW480 [4] = assay: as above; settings: 5 µM; treatment time 24 h; reporter: 7TFP
Summary of the method: as §1

SMILES	cell viability (DLD1 [1])	cell viability (HCT116)	cell viability (SW480 [2])	TCF/Wnt firefly luciferase reporter signal (DLD1 [3])	TCF/Wnt firefly luciferase reporter signal (SW480 [4])
CC(=O)O[C@]1(C(C)=O)CC[C@H]2[C@@H]3C=C(Cl)C4=CC(=O)[C@@H]5C[C@@H]5[C@]4(C)[C@H]3CC[C@@]21C	1 ± 0.035	0.96 ± 0.086	0.948 ± 0.0028	0.81 ± 0.052	0.923 ± 0.22
COC1=C(OC)C(=O)C(C/C=C(\C)CC/C=C(\C)CC/C=C(\C)CC/C=C(/C)CC/C=C(\C)CC/C=C(\C)CC/C=C(\C)CC/C=C(\C)CC/C=C(\C)CCC=C(C)C)=C(C)C1=O	1.02 ± 0.035	0.993 ± 0.067	1.115 ± 0.0071	0.98 ± 0.057	0.923 ± 0.15
CCn1cc(C(=O)O)c(=O)c2cnc(N3CCNCC3)nc21	0.976 ± 0.049	0.943 ± 0.12	1 ± 0.025	0.891 ± 0.21	0.98 ± 0.13
C[n+]1cc2c3c(ccc2c2ccc4cc5c(cc4c21)OCO5)OCO3	1.02 ± 0.021	1.08 ± 0.12	0.99 ± 0.043	1 ± 0.081	0.981 ± 0.011
CC1=CCc2c(cc3oc(C)cc(=O)c3c2O)OC1	1 ± 0.084	1.02 ± 0.033	1.06 ± 0.071	1.18 ± 0.15	1.11 ± 0.085
NC[C@H](O)c1ccc(O)c(O)c1	1.02 ± 0.035	0.95 ± 0.071	1.005 ± 0.0071	0.962 ± 0.069	0.9835 ± 0.0078
CCC(C)C(N)=O (stereo not given) [2-Methylbutyramide]	1.06 ± 0.028	1.05 ± 0.021	1.01 ± 0.018	1.16 ± 0.071	1.045 ± 0.0071
C#CCCCCCCCCCCCc1ccco1	0.997 ± 0.033	1.03 ± 0.014	1.075 ± 0.0071	1.145 ± 0.0071	0.953 ± 0.096
Oc1cccc2nc3c(O)cccc3nc12 [1,6-Phenazinediol]	1.12 ± 0.014	0.992 ± 0.069	1.01	1.12 ± 0.042	1.12 ± 0.12
NCCOB(c1ccccc1)c1ccccc1	0.968 ± 0.037	0.933 ± 0.042	0.96 ± 0.0071	1.135 ± 0.0071	1.04
O=C(O)c1ccc(S(=O)(=O)N(Cl)Cl)cc1	0.936 ± 0.027	1 ± 0.028	0.8755 ± 0.0078	0.937 ± 0.052	0.876 ± 0.03
C[C@](N)(Cc1ccc(O)c(O)c1)C(=O)O	0.981 ± 0.098	0.996 ± 0.062	1.03 ± 0.028	1.04 ± 0.087	1.03 ± 0.12
CN(N=O)C(=O)N[C@H]1C(O)O[C@H](CO)[C@@H](O)[C@@H]1O (mixture of isomers)	0.999 ± 0.03	1.03 ± 0.064	1.08 ± 0.021	0.962 ± 0.15	1.005 ± 0.0071
C[C@@H]1CC[C@@]23CCC4(C)[C@@](C=CC5[C@@]6(C)CC[C@H](O)C(C)(C)C6CC[C@]54C)(OC2=O)C3[C@H]1C (stereo not given in full)	1.025 ± 0.0071	1.04 ± 0.028	0.993 ± 0.0042	1.06 ± 0.18	0.994 ± 0.023
NC(C(=O)O)C(O)C(=O)O (stereo not drawn) [d,l-threo-3-HYDROXYASPARTIC ACID]	0.923 ± 0.036	1.09 ± 0.11	0.949 ± 0.044	1.14 ± 0.27	1.15 ± 0.064
C[C@]12CC[C@H]3C(=CCc4cc(O)ccc43)[C@@H]1CCC2=O	0.902 ± 0.086	0.869 ± 0.16	1.01 ± 0.031	1.07 ± 0.25	0.98 ± 0.057
COc1cc(NS(C)(=O)=O)ccc1Nc1c2ccccc2nc2ccccc12	1.11 ± 0.14	0.83 ± 0.09	1.03 ± 0.035	0.973 ± 0.053	0.841 ± 0.11
CCN(CC)CCNC(=O)c1ccc(N)cc1	1 ± 0.083	0.988 ± 0.06	1.02 ± 0.055	1.045 ± 0.0071	1.08 ± 0.099
COc1ccc2c(c1)OCC(Cc1ccc(O)c(OC)c1)C2=O (stereo not given)	0.99 ± 0.014	1.04 ± 0.07	0.915 ± 0.049	0.887 ± 0.066	0.971 ± 0.084
COc1ccc2c3c1O[C@H]1C[C@@H](O)C=C[C@@]31CCN(C)C2	1.04 ± 0.05	1 ± 0.081	1.03 ± 0.045	0.9965 ± 0.0021	1.05
Cc1cc(OC(=O)c2c(C)cc(O)cc2O)cc(O)c1C(=O)O	1.08 ± 0.099	1.03 ± 0.035	1.1 ± 0.071	1.03 ± 0.18	1.06 ± 0.05
Nc1nc(=O)c2nc(CNc3ccc(C(=O)N[C@@H](CCC(=O)O)C(=O)O)cc3)cnc2[nH]1	1.07 ± 0.057	0.977 ± 0.075	1.03 ± 0.044	1.01 ± 0.098	1.05 ± 0.12
N[C@@H](CSCSC[C@H](N)C(=O)O)C(=O)O	0.966 ± 0.013	0.915 ± 0.022	0.9935 ± 0.0092	1.05 ± 0.014	0.934 ± 0.048
COCCCOc1cc(C[C@@H](C[C@H](NC(=O)OC(C)(C)C)[C@@H]2C[C@@H](C(C)C)C(=O)O2)C(C)C)ccc1OC [Borrelidin derivative (C30H49NO7)]	1.01 ± 0.072	0.995 ± 0.036	0.959 ± 0.025	0.963 ± 0.12	0.9975 ± 0.0035
COc1ccc2c(c1)c(CC(=O)OCC(=O)O)c(C)n2C(=O)c1ccc(Cl)cc1	0.935 ± 0.073	0.885 ± 0.082	0.952 ± 0.04	1.05 ± 0.16	1.07 ± 0.028
CC(=O)OCC(=O)[C@H]1CC[C@H]2[C@@H]3CCC4=CC(=O)CC[C@]4(C)[C@H]3CC[C@]12C	0.952 ± 0.082	0.961 ± 0.13	0.974 ± 0.0014	1.11 ± 0.05	0.93 ± 0.059
COc1ccc(/C=C/C(=O)O)cc1OC	1.02 ± 0.045	1.06 ± 0.16	0.951 ± 0.083	1.01 ± 0.021	0.984 ± 0.021
